From paper PMC5540273 (PLoS ONE, 2017)

Key:
Conditions in all cases: concentration: 1 μM,replicates: in singlicate; n = 1
[1] = tested on: TNNI3K
[2] = tested on: T1, TRKA
T1 construct: gene NTRK1

[3] = tested on: TRKB
[4] = tested on: T2, TRKC
T2 construct: gene NTRK3

[5] = tested on: TRPM6
[6] = tested on: TSSK1B
[7] = tested on: TSSK3
[8] = tested on: TTK
[9] = tested on: TXK
[10] = tested on: TYK2(JH1domain-catalytic)
[11] = tested on: TYK2(JH2domain-pseudokinase)
[12] = tested on: TYRO3
[13] = tested on: ULK1
[14] = tested on: ULK2
[15] = tested on: ULK3
[16] = tested on: T3, VEGFR2
T3 construct: gene KDR

[17] = tested on: T4, VPS34
T4 construct: gene PIK3C3

[18] = tested on: VRK2
[19] = tested on: WEE1
[20] = tested on: WEE2
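Also: KINOMEscan kinase panel screen.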

Row | SMILES | %Inh [1] [%] | %Inh [2] [%] | %Inh [3] [%] | %Inh [4] [%] | %Inh [5] [%] | %Inh [6] [%] | %Inh [7] [%] | %Inh [8] [%] | %Inh [9] [%] | %Inh [10] [%] | %Inh [11] [%] | %Inh [12] [%] | %Inh [13] [%] | %Inh [14] [%] | %Inh [15] [%] | %Inh [16] [%] | %Inh [17] [%] | %Inh [18] [%] | %Inh [19] [%] | %Inh [20] [%]
1 | Cn1ccc2ncnc(Oc3ccc(NC(=O)Nc4cccc(C(F)(F)F)c4)c(Cl)c3)c21 | 87 | 53 | 84 | 84 | 0 | 0 | 0 | 25 | 0 | 0 | 0 | 0 | 0 | 0 | 1 | 98.2 | 0 | 0 | 3 | 9
2 | CN1CCN(CCNc2nc3cc(Oc4ccc(NC(=O)Nc5cc(C(F)(F)F)ccc5F)cc4)ccc3[nH]2)CC1.Cl.Cl [GW768504] | 0 | 0 | 0 | 0 | 0 | 8 | 0 | 41 | 0 | 0 | 0 | 0 | 0 | 0 | 0 | 58 | 17 | 0 | 8 | 2
3 | O=C(Nc1cccc(C(F)(F)F)c1)c1cccc(Oc2ccc3nccn3n2)c1 | 35 | 0 | 22 | 50 | 0 | 0 | 16 | 0 | 7 | 23 | 44 | 2 | 2 | 10 | 23 |  | 35 | 0 | 13 | 7
4 | CC(C(=O)NC1CCN(c2ccnc(Nc3ccc(F)cc3)n2)C1)c1ccc(Cl)cc1 (stereo not drawn) [GSK1379713] | 0 | 33 | 11 | 0 | 0 | 0 | 5 | 11 | 0 | 9 | 0 | 0 | 7 | 0 | 2 | 3 | 4 | 0 | 6 | 13
5 | CCOC(=O)N1CCC(n2cnc(-c3ccc(F)cc3)c2-c2ccnc(N)n2)CC1 [SB-219952] | 0 | 42 | 34 | 24 | 4 | 0 | 12 | 0 | 16 | 48 | 67 | 20 | 4 | 26 | 8 | 3 | 35 | 27 | 0 | 0
6 | CN(c1ccc2c(c1)nc(NCc1ccc(F)cc1)n2C)c1ccnc(Nc2ccc(CS(C)(=O)=O)cc2)n1.Cl [GW813244] | 11 | 0 | 7 | 0 | 24 | 0 | 4 | 0 | 80 | 36 | 12 | 4 | 28 | 13 | 21 | 98.3 | 30 | 6 | 0 | 7
7 | CC(=O)Nc1nc2cnc(Nc3cc(NC(=O)c4cccc(CC(C)(C)C#N)c4)ccc3C)nc2s1 | 57 | 0 | 0 | 7 | 2 | 19 | 1 | 12 | 1 | 0 | 28 | 0 | 30 | 0 | 11 | 63 | 11 | 0 | 0 | 15
8 | O=C(Nc1ccccc1)c1cccc(Oc2ccc3nccn3n2)c1 | 2 | 0 | 0 | 21 | 0 | 0 | 0 | 0 | 0 | 5 | 18 | 29 | 0 | 0 | 0 |  | 6 | 0 | 0 | 0
9 | CNC(=O)c1ccccc1Nc1nc(Nc2cccc(CS(C)(=O)=O)c2)ncc1C.O=CO [GSK1520489] | 66 | 98 | 91.1 | 97.4 | 78 | 9 | 0 | 93.8 | 99.7 | 99.6 | 98.9 | 72 | 98.6 | 65 | 99.9 | 96.3 | 77 | 36 | 98.1 | 99.9
10 | COc1cccc(OC)c1C(=O)Nc1cccc(-c2nn3ccccc3c2-c2ccnc(Nc3cccc(F)c3)n2)c1 [GSK361065] | 8 | 0 | 0 | 0 | 4 | 20 | 0 | 5 | 6 | 0 | 0 | 79 | 0 | 13 | 0 | 18 | 0 | 0 | 9 | 12
11 | CCn1c(-c2nonc2N)nc2cncc(Br)c21 [SB-738004] | 0 | 56 | 20 | 44 | 0 | 0 | 25 | 0 | 0 | 58 | 18 | 0 | 14 | 13 | 3 | 37 | 36 | 35 | 13 | 0
12 | COc1cc2c(Nc3ccc(NC(=O)c4ccccc4)cc3)ncnc2cc1OCCCN1CCOCC1 [GSK301329] | 9 | 84 | 0 | 0 | 23 | 0 | 16 | 50 | 4 | 2 | 0 | 13 | 7 | 0 | 13 | 6 | 2 | 0 | 19 | 9
13 | CS(=O)(=O)c1cccc(CNc2nc(Nc3ccc4c(c3)[C@@H]3C[C@@H]4CNC3=O)ncc2C(F)(F)F)c1 | 0 | 99.2 | 96.8 | 90.4 | 0 | 0 | 6 | 99.8 | 28 | 94.7 | 0 | 0 | 89 | 77 | 99.9 | 98.1 | 0 | 37 | 2 | 30
14 | COc1cc2ncn(-c3cc(OCC4CCCCC4)c(C(N)=O)s3)c2cc1OC [GSK204559] | 5 | 31 | 0 | 0 | 13 | 0 | 3 | 30 | 0 | 12 | 15 | 0 | 9 | 0 | 25 | 4 | 20 | 0 | 0 | 25
15 | COC(=O)Nc1nc2cc(Oc3ccc(NC(=O)Nc4cc(C(F)(F)F)ccc4Cl)cc3)ccc2[nH]1.Cl [GW697465] | 88 | 100 | 99.7 | 99.8 | 0 | 0 | 10 | 1 | 0 | 14 | 30 | 3 | 17 | 0 | 10 | 64 | 35 | 4 | 8 | 11
16 | O=C(Nc1ccc(Oc2ccc3nc(NC(=O)C4CC4)cn3n2)c(F)c1)c1cccn(-c2ccccc2)c1=O | 12 | 87 | 80 | 20 | 0 | 0 | 0 | 10 | 69 | 0 | 0 | 74 | 0 | 0 | 0 | 98.2 | 44 | 0 | 14 | 0
17 | O=c1[nH]cc(-c2ccc(O)cc2)c2sc(-c3ccncc3)cc12 [GSK1033723] | 18 | 46 | 0 | 14 | 2 | 0 | 9 | 11 | 5 | 0 | 16 | 8 | 8 | 2 | 6 | 0 | 0 | 0 | 3 | 0
18 | C[C@@H](Oc1cc(-n2cnc3cc(-c4ccncc4)ccc32)sc1C(N)=O)c1ccccc1Cl [GSK479719] | 29 | 66 | 52 | 50 | 0 | 34 | 13 | 2 | 0 | 25 | 46 | 15 | 32 | 3 | 18 | 40 | 32 | 0 | 1 | 0
19 | Cc1ccc2c(-c3ccnc(Nc4ccc(C(F)(F)F)cc4)n3)cnn2n1 [GW819776] | 3 | 0 | 0 | 0 | 43 | 0 | 0 | 38 | 0 | 5 | 69 | 0 | 0 | 0 | 21 | 0 | 48 | 31 | 6 | 0
